Among the test systems are NCI-H23 lung; NCI-H226 lung; HOP-62 NSCLC; NCI-H460 lung; NCI-H522 lung; A549/ATCC NSCLC; 786-0 renal; COLO 205 colon; HOP-92 NSCLC; NCI-H322M lung.
What all share (experiment): NCI-60 one-dose screen, 48 h (100 = growth as untreated, 0 = no growth, -100 = all killed)
Holding throughout (conditions): 10 µM unless noted

Each structure is given as a SMILES string. The panel holds about 83,000 compounds, 20% with a hit somewhere; the sample as a whole holds those more often.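 In brief: 96-well plates, 48 h treatment, single concentration, percent growth endpoint.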 Unmarked numbers belong to inactive results. Activity calls are given as the source filed them. How the source made its calls: active means growth percent below 10; inactive means the rest.

Turning to `COc1ccc(-c2nc3c(N)c(CO)cnc3s2)cc1`, the growth in the assay with NCI-H23 lung is 86.7%; in the assay on NCI-H226 lung, 41.6%; with HOP-62 NSCLC, 100%; in the assay on NCI-H460 lung it was 97.6%; with NCI-H522 lung, 92.1%; in the assay on A549/ATCC NSCLC, 91.7%. The growth is 95% in the assay on 786-0 renal and 104% in the assay on COLO 205 colon.

`N#Cc1cncc(-c2ccc3ncnc(Nc4cccc(Cl)c4)c3c2)c1`: the growth in the assay with NCI-H23 lung is 62.4%; in the assay on NCI-H226 lung, 69.9%; with HOP-62 NSCLC, 61.5%; with NCI-H460 lung, 75.2%; in the assay with HOP-92 NSCLC it was 18.6%; with NCI-H522 lung, 65.2%. In addition, the growth with A549/ATCC NSCLC was 62.3%; in the assay with 786-0 renal it was 61.6%; with COLO 205 colon, 96.6%.

Regarding `Cc1cccc(N2CCC(=O)NC2=S)c1`, the growth with NCI-H23 lung is 98.5%; with NCI-H322M lung, 101%; with NCI-H460 lung, 104%; with HOP-92 NSCLC, 105%; with NCI-H522 lung it was 97%; in the assay on A549/ATCC NSCLC, 99.1%. The growth was 103% in the assay on 786-0 renal and 119% in the assay with COLO 205 colon.

On to `Cc1ncc(C(=O)Nc2ccc(CN3CCN(C)CC3)c(C(F)(F)F)c2)cc1C#Cc1cnc(N)c2ncccc12`, for which the growth with NCI-H23 lung was 38.4%; with NCI-H322M lung, 30.3%; in the assay with HOP-62 NSCLC, 20.6%; in the assay on NCI-H460 lung, 27.1%; in the assay with NCI-H522 lung, 26.2%; in the assay with 786-0 renal it was -71.4% (active). Further, the growth in the assay on COLO 205 colon is 1.6% (active).

For the molecule `COc1ccc(C2=CN3CC=CC3CC2=O)cc1` (stereo unspecified), the growth with NCI-H23 lung is 97.8%; with NCI-H322M lung, 108%; in the assay on HOP-62 NSCLC it was 91.1%; in the assay on NCI-H460 lung, 106%; in the assay on HOP-92 NSCLC, 107%; in the assay on NCI-H522 lung, 85.2%. Moreover, the results for the growth in the assay on A549/ATCC NSCLC, in the assay on 786-0 renal and in the assay with COLO 205 colon were 87.4%, 88.8% and 102%, respectively.

The values above are taken from PubChem BioAssay (NCI).
